From ChEMBL document CHEMBL2218924, “A broad activity screen in support of a chemogenomic map for kinase signalling research and drug discovery” (Biochem J, 2013) come the findings set out here.

In general, residual activity refers to the signal under treatment as a percentage of the control signal.

Molecules are shown by their SMILES.

Chain of Serine/threonine-protein kinase PAK 2 (Homo sapiens) (Q13177 whole entry): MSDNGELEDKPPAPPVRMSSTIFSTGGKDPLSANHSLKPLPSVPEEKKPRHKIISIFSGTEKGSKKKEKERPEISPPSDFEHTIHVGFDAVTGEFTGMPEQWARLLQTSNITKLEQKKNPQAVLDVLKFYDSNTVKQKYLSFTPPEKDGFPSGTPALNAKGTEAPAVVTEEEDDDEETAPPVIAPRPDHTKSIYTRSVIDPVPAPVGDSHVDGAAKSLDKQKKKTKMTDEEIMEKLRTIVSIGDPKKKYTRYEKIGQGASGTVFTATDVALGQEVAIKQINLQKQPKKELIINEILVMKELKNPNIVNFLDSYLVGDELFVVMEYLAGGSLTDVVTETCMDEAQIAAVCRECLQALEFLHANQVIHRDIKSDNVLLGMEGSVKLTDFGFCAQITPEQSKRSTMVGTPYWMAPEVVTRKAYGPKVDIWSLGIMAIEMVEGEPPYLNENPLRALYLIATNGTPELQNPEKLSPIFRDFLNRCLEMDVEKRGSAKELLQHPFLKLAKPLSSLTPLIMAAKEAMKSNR

One experiment has as its target Serine/threonine-protein kinase PAK 2 (Homo sapiens) (UniProt Q13177). The conditions noted are these: at 1 µM.
On to `COc1cc2ncnc(Nc3cccc(Cl)c3)c2cc1OC`, for which the residual activity was 126%.
On the same count and under the same terms, with `O=C1NC(=O)C(c2cn(CCCO)c3ncccc23)=C1c1cnccn1` the figure was 89%; with `CC(C)(C)n1nc(Cc2cccc3ccccc23)c2c(N)ncnc21`, 98%; with `Nc1ncnc2c1c(-c1ccc(Oc3ccccc3)cc1)cn2C1CCCC1`, 98%.
For `O=C1Cc2c([nH]c3ccc([N+](=O)[O-])cc23)-c2ccccc2N1`, the residual activity worked out at 43%.
With `CC(C)c1nn(-c2c(Cl)cccc2Cl)c2nc(Cc3ccc(OCCO)cc3)[nH]c(=O)c12`, the residual activity is 88%.
On the same count and under the same terms, the value for `Cn1sc(=O)n(Cc2ccccc2)c1=O` was 97%; that for `O=C(O)/C=C/c1cc(Br)c(Br)c(Br)c1Br` was 97%.
Same read-out and setting: with `Cn1c2ccccc2c2c3c(c4c5ccccc5n(CCC#N)c4c21)CNC3=O` the figure was 101%.
Same read-out and setting: the value for `O=C1NC(=O)c2c1c1c3ccccc3[nH]c1n1cncc21` was 98%; that for `O=c1cc(N2CCNCC2)oc2c(-c3ccccc3)cccc12` was 98%.
For `CCCC(=O)Oc1ccc2[nH]c(C(=O)c3cc4ccccc4[nH]3)cc2c1`, the residual activity is 102%.
On the same count and under the same terms, the value for `N#Cc1c(NC(=O)c2cccc3ccccc23)sc2c1CCCC2` was 93%; that for `O=C1Nc2ccc(Cl)cc2/C1=C/c1cc(Cl)c(O)c(Cl)c1` was 97%.
Consider `COc1cc2nccc(Oc3ccc(NC(=S)NC(=O)c4ccccc4C)cc3)c2cc1OC`, for which the residual activity turned out to be 98%.
The same measure, in the same setting: the value for `O=C1Cc2c([nH]c3ccc(Br)cc23)-c2ccccc2N1` was 91%; that for `NC(=O)Nc1sc(-c2ccc(F)cc2)cc1C(N)=O` was 93%; that for `O=c1cc(N2CCOCC2)oc2c1ccc1ccccc12` was 97%.
On the same count and under the same terms, the value for `Nc1ncnc2[nH]nc(Nc3ccc(F)cc3)c12` was 106%.
The same measure, in the same setting: with `O=C(c1cc2cc(O)ccc2[nH]1)c1cc2cc(O)ccc2[nH]1` the figure was 100%.

A further experiment has the same target. The conditions noted are these: at 10 µM.
For `COc1cc2ncnc(Nc3cccc(Cl)c3)c2cc1OC`, the residual activity came to 111%.
On the same count and under the same terms, with `O=C1NC(=O)C(c2cn(CCCO)c3ncccc23)=C1c1cnccn1` the figure was 99%; with `CC(C)(C)n1nc(Cc2cccc3ccccc23)c2c(N)ncnc21`, 49%.
For `Nc1ncnc2c1c(-c1ccc(Oc3ccccc3)cc1)cn2C1CCCC1`, the residual activity was found to be 61%.
Same read-out and setting: the value for `O=C1Cc2c([nH]c3ccc([N+](=O)[O-])cc23)-c2ccccc2N1` was 30%; that for `CC(C)c1nn(-c2c(Cl)cccc2Cl)c2nc(Cc3ccc(OCCO)cc3)[nH]c(=O)c12` was 69%; that for `Cn1sc(=O)n(Cc2ccccc2)c1=O` was 91%.
Take `Nc1ncnc2c1cnn2-c1ccccc1`: the residual activity stood at 97%.
On to `O=C(O)/C=C/c1cc(Br)c(Br)c(Br)c1Br`, for which the residual activity stood at 95%.
Turning to `O=C1NC(=O)c2c1c1c3ccccc3[nH]c1n1cncc21`, the residual activity came to 89%.
Turning to `O=c1cc(N2CCNCC2)oc2c(-c3ccccc3)cccc12`, the residual activity amounted to 80%.
Same read-out and setting: the value for `CCCC(=O)Oc1ccc2[nH]c(C(=O)c3cc4ccccc4[nH]3)cc2c1` was 86%; that for `O=C1Nc2ccc(Cl)cc2/C1=C/c1cc(Cl)c(O)c(Cl)c1` was 75%; that for `COc1cc2nccc(Oc3ccc(NC(=S)NC(=O)c4ccccc4C)cc3)c2cc1OC` was 87%.
The same measure, in the same setting: the value for `O=C1Cc2c([nH]c3ccc(Br)cc23)-c2ccccc2N1` was 75%; that for `NC(=O)Nc1sc(-c2ccc(F)cc2)cc1C(N)=O` was 71%; that for `O=c1cc(N2CCOCC2)oc2c1ccc1ccccc12` was 89%.
On to `Nc1ncnc2[nH]nc(Nc3ccc(F)cc3)c12`, for which the residual activity was found to be 109%.
Same read-out and setting: with `O=C(c1cc2cc(O)ccc2[nH]1)c1cc2cc(O)ccc2[nH]1` the figure was 83%.

For the next experiment, the target named is Serine/threonine-protein kinase PAK 4 (Homo sapiens) (UniProt O96013). The conditions noted are these: at 1 µM.
Chain of Serine/threonine-protein kinase PAK 4 (Homo sapiens) (O96013 whole entry, looked up): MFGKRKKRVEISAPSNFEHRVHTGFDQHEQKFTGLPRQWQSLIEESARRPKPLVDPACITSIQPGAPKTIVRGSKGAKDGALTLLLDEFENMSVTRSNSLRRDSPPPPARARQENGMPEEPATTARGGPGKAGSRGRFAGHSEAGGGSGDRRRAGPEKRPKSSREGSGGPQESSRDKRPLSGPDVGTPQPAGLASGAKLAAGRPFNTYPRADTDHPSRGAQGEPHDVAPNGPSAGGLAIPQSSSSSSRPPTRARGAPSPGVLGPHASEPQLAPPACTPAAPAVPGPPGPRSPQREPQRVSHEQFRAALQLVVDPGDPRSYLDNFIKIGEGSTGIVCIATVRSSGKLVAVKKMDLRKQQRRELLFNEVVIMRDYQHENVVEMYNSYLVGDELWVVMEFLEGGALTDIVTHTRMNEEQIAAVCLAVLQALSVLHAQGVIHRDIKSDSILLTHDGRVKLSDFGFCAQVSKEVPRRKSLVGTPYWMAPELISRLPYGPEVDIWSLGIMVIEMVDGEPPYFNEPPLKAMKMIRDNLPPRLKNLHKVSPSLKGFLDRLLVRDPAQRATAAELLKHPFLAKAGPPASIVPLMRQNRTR
For `O=C(NC(NC(=S)Nc1ccc(F)c([N+](=O)[O-])c1)C(Cl)(Cl)Cl)C(c1ccccc1)c1ccccc1` (stereo unspecified), the residual activity was 100%.
The same measure, in the same setting: with `CC(C)(C)n1nc(Cc2cccc3ccccc23)c2c(N)ncnc21` the figure was 88%; with `Nc1ncnc2c1c(-c1ccc(Oc3ccccc3)cc1)cn2C1CCCC1`, 89%.
On the same count and under the same terms, the value for `O=C1Cc2c([nH]c3ccc([N+](=O)[O-])cc23)-c2ccccc2N1` was 22%; that for `CC(C)c1nn(-c2c(Cl)cccc2Cl)c2nc(Cc3ccc(OCCO)cc3)[nH]c(=O)c12` was 84%; that for `Cn1sc(=O)n(Cc2ccccc2)c1=O` was 94%.
Same read-out and setting: with `O=C(O)/C=C/c1cc(Br)c(Br)c(Br)c1Br` the figure was 108%.
For `O=C1NC(=O)C(c2c[nH]c3ccccc23)=C1c1c[nH]c2ccccc12`, the residual activity was 98%.
On the same count and under the same terms, with `Cn1c2ccccc2c2c3c(c4c5ccccc5n(CCC#N)c4c21)CNC3=O` the figure was 3%; with `O=C1NC(=O)c2c1c1c3ccccc3[nH]c1n1cncc21`, 81%.
Still for that read-out and setting: with `Nc1n[nH]c2nc3ccccc3nc12` the figure was 94%; with `O=c1cc(N2CCNCC2)oc2c(-c3ccccc3)cccc12`, 102%; with `CCCC(=O)Oc1ccc2[nH]c(C(=O)c3cc4ccccc4[nH]3)cc2c1`, 94%.
As to `O=C1Nc2ccc(Cl)cc2/C1=C/c1cc(Cl)c(O)c(Cl)c1`, the residual activity was found to be 91%.
Still for that read-out and setting: with `COc1cc2nccc(Oc3ccc(NC(=S)NC(=O)c4ccccc4C)cc3)c2cc1OC` the figure was 88%.
Still for that read-out and setting: the value for `Oc1cccc(-c2nc(N3CCOCC3)c3oc4ncccc4c3n2)c1` was 100%; that for `O=C1Cc2c([nH]c3ccc(Br)cc23)-c2ccccc2N1` was 25%.
On the same count and under the same terms, with `NC(=O)Nc1sc(-c2ccc(F)cc2)cc1C(N)=O` the figure was 55%.
In the case of `COc1ccc(Cl)cc1NC(=O)Nc1cc(C)nc2ccccc12`, the residual activity worked out at 96%.
On the same count and under the same terms, with `O=c1cc(N2CCOCC2)oc2c1ccc1ccccc12` the figure was 94%; with `Nc1ncnc2[nH]nc(Nc3ccc(F)cc3)c12`, 111%.
Take `O=C(c1cc2cc(O)ccc2[nH]1)c1cc2cc(O)ccc2[nH]1`: the residual activity was determined as 71%.
